Screening data deposited in PubChem BioAssay by The Scripps Research Institute Molecular Screening Center.
FBW7 activator = human FBW7 E3 ligase activation, primary screen; Q969H0; AlphaScreen FBW7–phospho-cyclin E peptide binding, activator screen; normalized activity (activation), % at 26.1 µM; 650,000 tested, 0.13% active; AID 1259310; in the data active = normalized activity above about 1.9%;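 note: purified mutant Fbw7 with reduced substrate affinity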
Target sequence (Q969H0 whole entry, looked up): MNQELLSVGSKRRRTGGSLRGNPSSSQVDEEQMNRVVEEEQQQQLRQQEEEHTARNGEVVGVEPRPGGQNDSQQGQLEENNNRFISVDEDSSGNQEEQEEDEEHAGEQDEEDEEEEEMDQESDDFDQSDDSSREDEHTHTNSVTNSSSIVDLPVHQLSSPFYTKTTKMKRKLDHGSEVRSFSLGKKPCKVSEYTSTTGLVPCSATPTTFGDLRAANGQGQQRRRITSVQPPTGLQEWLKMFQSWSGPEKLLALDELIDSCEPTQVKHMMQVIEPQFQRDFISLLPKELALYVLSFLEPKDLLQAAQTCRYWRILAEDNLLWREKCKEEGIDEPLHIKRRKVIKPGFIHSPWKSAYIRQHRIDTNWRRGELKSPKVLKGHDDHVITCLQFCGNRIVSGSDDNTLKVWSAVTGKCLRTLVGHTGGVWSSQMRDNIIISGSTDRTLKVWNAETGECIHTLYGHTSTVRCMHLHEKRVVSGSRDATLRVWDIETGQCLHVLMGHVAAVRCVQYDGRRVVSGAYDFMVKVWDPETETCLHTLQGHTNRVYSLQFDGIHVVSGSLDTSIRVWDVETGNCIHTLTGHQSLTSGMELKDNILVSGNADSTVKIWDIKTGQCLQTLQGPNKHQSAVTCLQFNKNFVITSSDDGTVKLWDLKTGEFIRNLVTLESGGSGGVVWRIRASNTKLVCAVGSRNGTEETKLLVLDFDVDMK
TEAD-YAP block = TEAD-YAP interaction inhibition; inhibition, % at 9.12 µM; HEK-TIYL cells, TEAD-Gal4/YAP UAS-luciferase luminescence; 640,000 tested, 1.4% active; in the data active = inhibition above about 32%;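 note: 0% = median of test compound wells and 100% = reference inhibitor wells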
GPR151 ag = activates the human receptor GPR151. Q8TDV0. PathHunter beta-arrestin GPR151 cells, luminescence. activation, % at 11.2 µM. 650,000 tested, 1% active. AID 1508602; in the data active = activation above about 4.9%;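 note: 0% = median of compound wells and 100% = cells with positive control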
MITF primary = inhibitors of human MITF | O75030 | AlphaScreen MITF homodimerization, bead proximity signal | inhibition, % at 2.6 µM | 650,000 tested, 0.91% active | AID 1259374; in the data active = inhibition above about 50%;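 note: 0% = vehicle wells with protein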
GPR151 conf act = confirmation of human GPR151 activators | shares compounds with GPR151 ag | GPR151 PathHunter beta-arrestin cells, luminescence, 90 min; % of EA-reagent control over plate median | activation, % at 11.2 µM | 6,700 tested, under 10 active;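 active = mean percent activation across replicates above the confirmation screen cutoff of 4.91%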
GPR119 ag = activates human GPR119 in a GPR151 counter-screen; shares compounds with GPR151 ag; GPR119 PathHunter beta-arrestin cells, luminescence, 90 min; 0 = compound-well median, 100 = enzyme-acceptor control; activation, % at 11.2 µM; 6,700 tested, 0.3% active; AID 1508611;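 active = mean percent activation in the counterscreen above 29.09%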;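 note: counterscreen on off-target GPR119 to flag nonselective hits from the GPR151 activator screen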
Active calls of the source: *; nt = not tested or not shown; ! = not active in a repeat. Shown are actives, neighbours in structure and some others; about 3.5% of the full set was active somewhere.

SMILES	FBW7 activator	TEAD-YAP block	GPR151 ag	MITF primary	GPR151 conf act	GPR119 ag
O=C(CN(C(=O)CCC(=O)Nc1nccs1)c1cccc(F)c1)NCC1CCCO1 (stereo unspecified)	1.0	-5.0	9.2*	11.2	0.5	-0.1
COCCCN1C(=O)c2ccccc2CC1(C)C(=O)NC1CCCCCCC1 (stereo unspecified)	0.2	2.3	1.5	1.8	nt	nt
CCC(C)N1C(=O)/C(=C\c2ccco2)SC1=S (stereo unspecified)	-0.1	1.9	8.1*	-2.2	0.4	1.5
COC(=O)C1=C(O)/C(=C\c2ccc(F)cc2)N=C1C	0.1	5.8	8.6*	-5.5	0.8	-6.8
COc1cc2nc(Nc3nccc4ccccc34)nc(NCCCN3CCCC3=O)c2cc1OC	0.0	-3.9	5.6*	3.5	-0.4	-1.3
CCc1ccc(NC(=O)C(=O)NCCN(C)C)cc1	-0.1	4.8	-0.5	-2.2	nt	nt
CCn1c(Cc2ccccc2)nnc1SCC(=O)Nc1cc(C(=O)OC)ccc1Cl	0.3	2.1	2.3	1.5	nt	nt
COc1ccc(/C=C/C(=O)OCc2ccc([N+](=O)[O-])cc2)cc1OC	-0.1	0.5	-0.1	7.8	nt	nt
CCOC(=O)C1CCCN(c2c(N3CCN(c4cccc(Cl)c4)CC3)c(=O)c2=O)C1 (stereo unspecified)	-0.1	8.0	0.9	-7.4	nt	nt
CC1(CC(=O)Nc2ccccc2)NN=C(c2ccccc2)S1 (stereo unspecified)	0.6	-21.3	-1.4	-4.7	nt	nt
O=C(Cc1ccccc1)NS(=O)(=O)c1ccc(N=NN2CCCCC2)cc1	-0.1	1.5	7.3*	-0.8	1.1	7.7
COC(=O)c1cn[nH]c1NC(=S)Nc1c(C)cccc1C	-0.1	-6.5	-1.2	-0.7	nt	nt
c1cc(CNc2ccn3ncc(-c4ccc5c(c4)OCO5)c3n2)ccn1	-0.2	26.3	0.4	8.6	nt	nt
Cc1ccc2c(CSc3n[nH]c(N)n3)cc(=O)oc2c1C	0.1	-22.1	11.2*	-2.2	0.3	8.8
CC(C)NC(=O)C1CC(=O)N(c2ccc(Cl)cc2)C1 (stereo unspecified)	-0.2	-3.9	5.8*	3.0	0.2	0.8
CC(C)N(CCNC(=O)c1cccc(Nc2ccnn2C)n1)C(C)C	-0.1	-4.2	6.1*	9.9	-1.3	-17.2
Cc1sc2nc(C(C)C)n3c(=O)n(CCN4CCCC4)nc3c2c1C	-0.4	8.0	11.2*	-2.3	0.1	3.3
CC(=O)Nc1ccc(N2CCOCC2)cc1	0.0	-9.4	1.3	-5.3	nt	nt
COc1ccc(Cl)cc1S(=O)(=O)N1CCCC(C(=O)NCC(N)=O)C1 (stereo unspecified)	-0.1	-5.9	7.4*	-1.7	0.6	5.5
CC(=O)Nc1ncc2c(n1)CC(C)(C)CC2=O	0.1	-1.1	0.8	9.4	nt	nt
CNC(=O)c1ccccc1Nc1cc(Nc2cccnc2)ncc1C(F)(F)F	-0.1	13.6	-1.0	5.4	nt	nt
O=C(CCCCCNC(=O)c1ccccc1)N/N=C/c1ccccc1O	0.2	9.9	9.6*	12.5	0.8	10.7
Cc1cc(Nc2ccc3c(c2)OCO3)nc(Nc2nc3ccccc3n2C)n1	-0.1	0.4	7.4*	-9.5	0.4	-1.3
CSc1nc(N)nc(SCC(=O)Nc2ccc(Cl)cc2)c1C#N	-0.2	3.4	11.2*	-7.4	-0.2	-0.4
O=C(OCC(=O)C12CC3CC(CC(C3)C1)C2)c1ccno1	0.0	9.8	1.7	-2.3	nt	nt
SMILES	FBW7 activator	TEAD-YAP block	GPR151 ag	MITF primary	GPR151 conf act	GPR119 ag
NC(=O)c1cccn1Cc1ccccc1Cl	0.0	-7.1	5.2*	-4.4	-0.6	24.5
Cn1c(=O)c2c(SCC(=O)O)nc(-c3ccccc3)nc2n(C)c1=O	0.1	10.9	0.6	-0.7	nt	nt
CCOC(=O)c1cnc2cc(C(F)(F)F)ccc2c1Nc1cc(OC)ccc1OC	0.0	5.9	4.9*	-0.1	-0.7	9.3
O=C(NCCO)C(=O)NCC(c1ccco1)S(=O)(=O)c1ccc(Cl)cc1 (stereo unspecified)	0.1	-3.2	0.8	3.8	nt	nt
Cc1ccc(CNC(=O)C2CCN(Cc3ccc(F)cc3)CC2)cc1	0.2	2.8	0.1	37.0	nt	nt
CN(C)CCC(Oc1ccc(F)cc1)c1ccc(S(C)(=O)=O)cc1 (stereo unspecified)	-0.1	6.0	5.6*	33.7	-0.3	9.6
CSc1nc(C)c2c(n1)OC(CBr)C2 (stereo unspecified)	-0.3	0.5	5.0*	0.3	-0.5	-4.8
CCC(=O)NC(c1nnc2n1CCN(Cc1ccc(C)c(C)c1)CC2)C(C)C (stereo unspecified)	-0.1	13.3	9.8*	-5.7	0.5	5.3
CC(C)c1c(C(=O)Nc2ccccc2)c(-c2ccccc2)c(-c2ccc(F)cc2)n1CC[C@@H](O)C[C@@H](O)CC(=O)O	0.1	nt	5.2*	-4.2	-0.2	-14.5
O=C(Nc1ccc(C(F)(F)F)cc1)N[C@H]1C[C@H]2C(=O)N3CCC[C@@H]3C(=O)N2C1	-0.1	-1.9	-0.3	12.3	nt	nt
O=C(CSc1nc2ccsc2c(=O)n1Cc1ccccc1)NCCC1=CCCCC1	0.1	-7.1	8.7*	4.8	0.8	3.9
CC(O)CC(=O)N1CCc2cc(S(=O)(=O)N(C)C)ccc21 (stereo unspecified)	0.0	-1.4	5.3*	3.9	0.1	-8.7
O=C1/C(=c2\sc3nc4ccccc4n3c2=O)c2ccccc2N1Cc1ccccc1	0.0	-9.5	7.2*	-0.3	0.5	-11.9
O=C1CSC(=S)N1c1ccc(F)cc1	0.3	-0.5	-0.9	7.7	nt	nt
O=c1c2c3c(sc2nc(SCc2ccc(F)c([N+](=O)[O-])c2)n1-c1ccccc1)CCC3	0.1	4.5	0.1	2.1	nt	nt
O=C(Nn1c(-c2ccc(F)cc2)nc2ccccc2c1=O)c1cncc(Br)c1	0.7	0.3	5.5*	20.8	0.3	11.9
CCOC(=O)N1CCN(C(=O)CN(c2ccccc2Br)S(C)(=O)=O)CC1	0.1	2.4	7.6*	14.3	0.6	-5.5
CC1=NN(c2ccc(Br)cc2)C(=O)/C1=C\c1ccc(-c2c(Br)cc([N+](=O)[O-])cc2Br)o1	-0.3	-1.6	-1.0	14.3	nt	nt
O=C(O)c1cccc(NS(=O)(=O)/C=C/c2ccccc2)c1	0.1	10.2	-1.2	11.4	nt	nt
O=C(Cn1ncn2nc(-c3cccs3)cc2c1=O)NC1CCCc2ccccc21 (stereo unspecified)	0.1	2.0	0.9	6.3	nt	nt
CCc1cc(OCCCNCCN2CCOCC2)ccc1Cl	0.1	-6.8	-1.1	48.4	nt	nt
CCOc1ccc(NC(=O)CSc2nc3cc4c(cc3c(=O)n2CCCC(=O)NCc2ccc(OC)cc2)OCO4)cc1	-0.1	0.2	0.4	-4.3	nt	nt
Ic1cccc(-c2nc(-c3ccccn3)no2)c1	-0.1	10.4	-2.2	-3.7	nt	nt
Cc1cc(=O)oc2cc(OCc3ccc(C(=O)NNC(=O)c4ccccc4)cc3)ccc12	-0.1	1.5	-0.8	5.8	nt	nt
O=C(Cc1cccnc1)N[C@H](Cc1ccc(Cl)cc1)c1nc2ccc(-c3cn[nH]c3)cc2c(=O)[nH]1	0.2	9.1	5.5*	3.8	1.1	12.1
COc1cc(C=O)ccc1Oc1ncccc1[N+](=O)[O-]	-0.1	6.9	8.0*	-3.0	0.8	-4.8
C=CCOc1ccc(/C=C2\C(=O)NC(C)=C2C(=O)OC)cc1	-0.2	-3.1	5.2*	6.1	1.3	19.0
O=S(=O)(c1ccc(S(=O)(=O)n2cnc3ccccc32)cc1)N1CCCC1	0.2	4.5	6.0*	3.0	0.9	1.3
